In PubChem BioAssay (NCI):
The panel holds about 83,000 compounds, 20% with a hit somewhere; the sample as a whole holds those more often.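 Growth was measured after 48 h exposure to one concentration of compound in 96-well plates. Values under 10 count as active.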 Unmarked numbers belong to inactive results. Active and inactive are the calls of the source.

tested on: SF-268 CNS; test: NCI-60 one-dose screen, 48 h (100 = growth as untreated, 0 = no growth, -100 = all killed); conditions: 10 µM unless noted

With `CN1CCN(Cc2ccc(NC(=O)c3cncc(C#Cc4cnc5ccc(NCCCO)nn45)c3)cc2C(F)(F)F)CC1` the growth was -44.4% (active).
For `NC(N)=Nc1ccc(Oc2cccc(Nc3ccc(Br)c(C(F)(F)F)c3)c2)cn1`, the growth was 7.02% (active).
In the case of `Cn1ccnc1C(=O)/C=C/c1ccc(CNC(=O)c2ccc(F)cc2)cc1`, the growth is reported as 9.43% (active).
In the case of `COc1ccc2c(c1)c(CC(=O)[Se]CCC#N)c(C)n2C(=O)c1ccc(Cl)cc1`, the growth is reported as -30.7% (active).

Going from `COC(=O)c1[nH]nc2c1C1(C(=O)N(C)c3ccccc31)C(C#N)=C(N)O2` (stereo not given) to `COc1ccccc1N1CCN(C2=CC(=O)C(C)=C(C)C2=O)CC1`, the growth rises from 97.3% to 101%.

First: O=C(Cn1cc(-c2ccccc2)nn1)Nc1nc(-c2ccc(Cl)cc2)cs1
Second: N#Cc1c(Nc2ccccc2)nn2c(-c3ccc([N+](=O)[O-])cc3)ccnc12
The growth of the first is higher: 113% for the first, 100% for the second.

Compared with `COc1cc(OC)c(S(N)(=O)=O)cc1C(C)=O`, `COc1cc2oc(-c3cccc(C(=O)N[C@@H](CC(C)C)C(=O)OC(C)(C)C)c3)cc(=O)c2c(OC)c1OC` is lower in growth: 104% for the first, 83.8% for the second.

Compared with `Cc1c(Cl)cccc1S(=O)(=O)Nc1ccc2c(c1)C(=O)N(C1CCC(=O)NC1=O)C2=O` (stereo not given), `O=C1CCCC2=C1C(c1c[nH]c3ccc(Br)cc13)Cc1cc(Br)ccc1N2` (stereo not given) is lower in growth: 82.1% for the first, 51.8% for the second.

Going from `NS(=O)(=O)c1ccc(-n2cc(-c3cccc(NC(=O)c4ccc(N5CCOCC5)c(C(F)(F)F)c4)c3)nn2)cc1` to `COc1ccc(C(=O)CSc2nc3c(c(Nc4ccc(S(N)(=O)=O)cc4)n2)CCCC3)cc1`, the growth rises from 68.9% to 108%.

Compared with `CCc1cccc2c3c(sc12)C(c1ccc(OC)cc1)C(C#N)=C(/N=C/c1ccc(Cl)cc1)O3` (stereo not given), `CCO/C=N/C1=C(C#N)C(c2ccc(OC)cc2)c2sc3c(CC)cccc3c2O1` (stereo not given) is higher in growth: 60% for the first, 61.5% for the second.

Going from `Nc1ncc(-c2ccc3ncnc(N4CCc5cc(F)c(F)cc54)c3c2)cn1` to `CS(=O)(=O)Nc1cc(-c2ccc3ncc(C#N)c(N[C@H](CO)c4ccccc4)c3c2)cnc1Cl`, the growth falls from 29.5% to 28.4%.

First: COc1c(N2CC3CCCNC3C2)c(F)cc2c(=O)c(C(=O)N/N=C/c3ccc(Br)cc3)cn(C3CC3)c12 (stereo not given)
Second: CCn1c(SCC(=O)Nc2cccc(C(=O)/C=C/c3ccc(Br)cc3)c2)nc2ccccc2c1=O
The growth of the first is lower: 82.4% for the first, 100% for the second.

First: O=C(NNc1nc2cc(F)c(F)cc2n2c(CN3CC4CNCC4C3)ccc12)c1ncccn1 (stereo not given)
Second: CNC(=O)c1cc(Oc2ccc3nc(NC(=O)c4cccc(OC(F)(F)F)c4)sc3c2)ccn1
The growth of the first is lower: 19.7% for the first, 81.8% for the second.

First: COc1ccc(/C=C(\C#N)C(=O)N2c3ccccc3Sc3ccc(SC)cc32)cc1F
Second: COc1ccc(OC)c(-c2nc(SCC(=O)c3ccc(Br)cc3)nc(Nc3ccc(S(N)(=O)=O)cc3)c2C#N)c1
The growth of the first is higher: 91.8% for the first, 56.7% for the second.

First: Cc1ccc(NC(=O)CNc2cc(C(N)=O)cc(F)c2C)c(Cl)c1
Second: NC(=O)c1c(NC(=O)c2ccccc2C(F)(F)F)sc2c1CCC(=O)C2
The growth of the first is higher: 81.7% for the first, 24.6% for the second.

Going from `NC(N)=Nc1ccc(Nc2cccc(Nc3ccc(Cl)c(C(F)(F)F)c3)c2)cn1` to `FC(F)(F)c1cc(Nc2cccc(Oc3ccc(NC4=NCCN4)nc3)c2)ccc1Cl`, the growth rises from 33.1% to 34.8%.

Going from `CC(=O)c1nnn(-c2c(C(=O)n3nc(C)cc3C)sc(=S)n2-c2ccccc2)c1C` to `CC(C)(C)c1ccc(C(=O)Nc2nc3ccc(O)cc3s2)cc1`, the growth falls from 106% to 55.9%.

First: O=C(CCn1c[n+](CC(=O)c2ccc(-c3ccccc3)cc2)c2ccccc21)Nc1cccc2cccnc12
Second: COc1ccc(CCOc2cc3c(cc2OC)CCN(C(=O)NCc2cocn2)C3c2ccc(C)cc2C)cc1 (stereo not given)
The growth of the first is higher: 55% for the first, 21.2% for the second.

Going from `CN(C)CCN(C)c1ccc2ncc(C#Cc3cncc(C(=O)Nc4ccc(CN5CCN(C)CC5)c(C(F)(F)F)c4)c3)n2n1` to `NC(N)=Nc1ccc(Oc2cccc(NC(N)=Nc3ccc(I)cc3F)c2)cc1`, the growth falls from 64.6% to 36.4%.

In the case of `CC1(C)CC[C@]2(C(=O)N3CCOCC3)CC[C@]3(C)C(=CC[C@@H]4[C@@]5(C)C/C(=C/c6ccccn6)C(=O)C(C)(C)[C@@H]5CC[C@]43C)[C@@H]2C1`, the growth is reported as 59.6%.
